Compound activity from PubChem BioAssay.
An excerpt weighted towards active compounds, which were near 2.9% of everything screened.
Hsp70 activator – Hsp70 transcriptional activation, primary screen; AID 1203; activation, % at 10 µM; HeLa Hsp70 promoter luciferase reporter, luminescence; scaled: vehicle 0, proteasome-inhibitor control 100%; actives 0.04% (n = 200,000);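 active = activation above the mean across all tested compounds plus 3 SD, cutoff set per campaign, cut at about 5.5% in these data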;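 note: 100% = MG132 at 30 µM as the positive control and 0% = DMSO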
HSF1 activator – increases HSF-1 driven luciferase reporter signal | NIH3T3-HGL HSF-1 luciferase reporter, MG132, 8 h; 100% = twice DMSO control signal | activation, % at 9 µM | actives 1.7% (n = 300,000) | AID 504408;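 active = mean replicate activation of at least 50% with a set share of replicates each reaching 50%; inconclusive = only one of those two conditions met; inactive = mean below 50% and too few replicates reaching it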;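 note: 0% = median of the neutral control wells and 100% = twice that signal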
HSF1 inh – HSF1 inhibition. AID 2098. actives 0.77% (n = 300,000). activity change, negative = inhibition, % at 7.5 µM (by protocol). NIH3T3-HGL HSE-luciferase, MG132-induced, luminescence 8 h; hits give low values;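 active = more than half of replicate wells show activity change below -50%, luminescence cut by over half; inconclusive = some wells, but at most half, below -50%; inactive = no replicate well below -50%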;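 note: luciferase reports HSF-1 transcriptional activity via heat shock element; 0% = median of DMSO wells and -100% = zero luminescence signal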
S1P4 antag – antagonists of human S1P4 receptor; S1P4-expressing cells, antagonist mode, reporter read-out; inhibition, % at 4.98 µM; actives 0.26% (n = 220,000); AID 1510; in the data active = inhibition above about 29%;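 note: 0% = wells stimulated with agonist and 100% = vehicle wells without agonist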
S1P4 ag – human S1P4 receptor agonism; O95977; S1P4-expressing cell line, agonist reporter assay; activation, % at 4.98 µM; actives 0.35% (n = 220,000); AID 1509; in the data active = activation above about 11%;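 note: 0% = DMSO vehicle and 100% = reference agonist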
S1P3 antagonist – S1P3 (human) receptor antagonism; inhibition, % at 4.98 µM; actives 0.27% (n = 170,000); Q99500; CHO S1P3 NFAT-BLA reporter, FRET fluorescence, antagonist mode;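 active = inhibition above the plate cutoff, the mean inhibition of test wells on that plate plus 3 SD, cut at about 28% in these data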;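 note: cells challenged with S1P at its EC80 of 0.8 µM; blue over green emission ratio from cleaved BLA substrate after 4 h stimulation; 0% = S1P-stimulated wells and 100% = unstimulated DMSO-only wells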
S1P4 antag conf – human S1P4 antagonism, confirmation | shares compounds with S1P4 antag | S1P4-expressing cell line, antagonist mode, reporter read-out | inhibition, % at 4.98 µM | actives 71% (n = 520); in the data active = inhibition above about 30%
S1P1 antagonist – blocks human S1P1, counter-screen for S1P4 antagonists; shares compounds with S1P4 antag; cell-based S1P1 antagonist counterscreen, inhibition; inhibition, % at 4.98 µM; actives 37% (n = 520); AID 1564; in the data active = inhibition above about 40%;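 note: receptor stimulated with S1P near its EC80; 0% = agonist stimulated wells and 100% = vehicle only wells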
Target sequence (P21453 whole entry, looked up): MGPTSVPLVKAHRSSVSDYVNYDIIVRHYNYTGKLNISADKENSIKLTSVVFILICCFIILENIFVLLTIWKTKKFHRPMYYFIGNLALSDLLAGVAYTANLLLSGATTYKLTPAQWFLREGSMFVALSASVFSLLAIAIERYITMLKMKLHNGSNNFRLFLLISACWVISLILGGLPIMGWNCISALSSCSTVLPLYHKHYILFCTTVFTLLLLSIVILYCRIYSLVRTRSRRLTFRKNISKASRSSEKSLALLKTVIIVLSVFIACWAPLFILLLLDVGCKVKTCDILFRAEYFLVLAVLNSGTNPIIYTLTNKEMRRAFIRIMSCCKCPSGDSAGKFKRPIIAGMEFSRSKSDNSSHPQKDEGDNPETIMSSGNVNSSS
An asterisk follows results filed as active; ? = inconclusive; . = no result shown.

SMILES	Hsp70 activator	HSF1 activator	HSF1 inh	S1P4 antag	S1P4 ag	S1P3 antagonist	S1P4 antag conf	S1P1 antagonist
COc1ccc(NC(=O)/C(Cl)=C(/Cl)S(=O)(=O)Cc2ccccc2)cn1	1.4	-76.5	-75.8*	66.5*	4.2	.	118.9*	61.5*
Cn1c(SCC(=O)NCc2ccco2)nc2ccccc2c1=O	-0.3	5.0	-5.8	-0.8	2.2	-8.3	.	.
c1ccc(SCc2nc3ccccc3s2)nc1	.	29.0	19.4	.	.	.	.	.
Cc1cc(C(=O)COC(=O)c2cc(O)c3ccccc3c2O)c(C)n1CC1CCCO1 (stereo unspecified)	0.2	.	.	-0.1	0.7	-16.1	.	.
Cn1cccc1C(=O)C(=O)Nc1ccc(Cl)cc1	0.5	36.0	18.2	3.5	0.6	.	.	.
Cc1sc2ncnc(SCC(=O)NC(C)(C)C)c2c1C	-0.2	-2.2	-3.5	-19.9	1.7	-5.2	.	.
Cc1ccc(S(=O)(=O)Nc2cccc3cccnc23)cc1	0.1	81.3*	62.5	41.6*	4.1	.	109.9*	98.0*
O=C(c1cc(Cl)nc2ccccc12)N1CCc2ccccc2C1	-0.3	-1.6	-1.3	-5.6	-0.7	9.6	.	.
CNC1=C([N+](=O)[O-])CC([N+](=O)[O-])=C(N2CCNCC2)N1C	0.0	-2.3	3.1	35.1*	-0.3	-22.8	-1.5	1.6
CCC1CN(C(=O)N2CCC(C(=O)NCc3ccc(OC)cc3OC)CC2)c2ccccc2O1 (stereo unspecified)	.	2.6	-3.7	.	.	.	.	.
CC1(C)C(=O)Nc2ccccc2N1C(=O)Cn1ncc(Cl)c(Cl)c1=O	.	54.0*	29.0	94.8*	0.2	-3.0	86.7*	33.3
CCCC(=O)N(C1CC(C)C(C#N)(C#N)C1(C#N)C#N)N(C)C (stereo unspecified)	.	-53.1	?	42.7*	1.5	22.1	107.2*	36.2
Cc1sc2ncn(CC(=O)NCCCC(=O)Nc3ccc(C(C)C)cc3)c(=O)c2c1C	.	24.5	8.7	.	.	.	.	.
COC(=O)c1cn(Nc2ncc(C(F)(F)F)cc2Cl)c(=O)c2ccccc12	-0.3	8.3	6.8	37.9*	0.7	.	31.0*	-2.7
Cc1noc(C)c1CSCC(=O)Nc1cc(S(=O)(=O)N2CCOCC2)ccc1OC(C)C	.	-20.7	-3.8	.	.	.	.	.
OC(COc1ccc(OCC(O)CN2CCCCC2)cc1)CN1CCCCC1 (stereo unspecified)	.	6.5	-6.9	.	.	.	.	.
CCOc1ccc(-c2c(C(=O)N/N=C/c3ccsc3)nnn2-c2nonc2N)cc1	.	18.1	0.3	.	.	.	.	.
Cn1c(=O)[nH]c(=O)c2c1nc(SCCC(=O)O)n2Cc1cccc(Br)c1	.	4.5	1.3	.	.	.	.	.
O=C(O)CCn1c(=O)c2ccccc2c2ccccc2c1=O	-0.4	7.4	-1.5	0.8	0.1	1.7	.	.
O=C(NC1CC2CCCC(C1)N2C(=O)Nc1ccccc1Cl)C1CC1 (stereo unspecified)	.	23.4	7.5	.	.	.	.	.
COc1ccc(N=C2S/C(=C\c3ccc(N4CCOCC4)o3)C(=O)N2CCc2c[nH]c3ccccc23)cc1	0.6	-29.4	-26.9	55.0*	0.3	.	67.8*	30.4
CCN(c1ccccc1)S(=O)(=O)c1cc2c3c(c1)CCN3C(=O)CC2	.	12.6	0.0	.	.	.	.	.
O=C(Cc1cccs1)Nc1ccccn1	-0.2	-6.8	1.3	5.2	1.8	2.1	.	.
NC(Cc1ccccc1)C(=O)N1CCCCC1 (stereo unspecified)	.	9.5	2.2	.	.	.	.	.
O=c1c(Cl)c(Cl)cnn1Cc1nnc(-c2ccc(Cl)cc2)o1	2.7	38.0	?	36.7*	-2.0	0.4	68.1*	21.0
SMILES	Hsp70 activator	HSF1 activator	HSF1 inh	S1P4 antag	S1P4 ag	S1P3 antagonist	S1P4 antag conf	S1P1 antagonist
CCC(NC(=O)Nc1nnc(C(F)(F)F)s1)(C(F)(F)F)C(F)(F)F	-0.3	-1.0	1.4	37.7*	-0.3	.	51.2*	7.0
OC(COc1ccc(CNCCc2ccc(C(F)(F)F)cc2)cc1)CN1CCCCC1 (stereo unspecified)	0.4	9.8	10.0	30.4*	-2.0	-26.0	41.1*	28.4
CC(=O)N1/C(=C/c2ccc(N(C)C)cc2)C(=O)c2ccccc21	0.0	-7.3	-7.5	30.3*	-3.9	-25.6	91.3*	91.5*
O=C(O)CCn1c(=O)[nH]c2ccccc2c1=O	-0.1	1.5	-2.0	35.7*	-1.8	-28.9	-0.5	-12.5
O=C(Cn1ncc2c1-c1ccccc1OC2)N1CCc2ccccc21	0.0	-5.4	5.8	-2.7	0.0	9.9	.	.
CCOC(=O)N1CCN(C(=O)c2cc(COc3c(F)cccc3F)on2)CC1	.	40.9	16.5	.	.	.	.	.
CCc1cccc(NS(=O)(=O)c2ccc3c(c2)N(C)CCO3)c1	.	15.3	5.7	.	.	.	.	.
O=C(N/N=C/c1cccc2cccnc12)c1ccccc1O	.	-5.8	-1.6	32.1*	-2.0	-13.6	100.9*	79.2*
COc1ccc(C(=O)C(CN2CCOCC2)c2ccccc2)cc1 (stereo unspecified)	-0.2	-4.0	2.7	45.0*	-2.6	.	30.6*	19.4
O=C(NC(Cc1ccccc1)C(=O)O)/C(=C/c1ccccc1)NC(=O)c1ccccc1 (stereo unspecified)	-0.5	5.5	-2.7	45.0*	1.0	-2.1	16.2	2.1
Cc1noc(/C=C/c2nn(C)cc2Cl)c1[N+](=O)[O-]	.	-1.4	-0.7	34.5*	1.2	-0.3	59.1*	20.7
C#CC(C)OC(=O)Nc1cnccc1C(F)(F)F (stereo unspecified)	.	-11.6	-5.5	9.1	-0.8	1.0	.	.
Cn1c2c(c(=O)n(C)c1=O)C(C(F)(F)F)(C(F)(F)F)N=C(c1ccc(Cl)cc1)N2	0.3	8.3	12.3	51.4*	0.8	.	21.4	-19.2
CCOC(=O)/C(=C\c1ccc(OC(F)F)cc1)C1=Nn2c(nnc2-c2ccc(Cl)cc2)SC1	-0.4	-82.8	-83.1*	30.6*	-0.3	0.9	119.0*	86.5*
O=C(Cn1ncc(Cl)c(Cl)c1=O)N1CCN(Cc2ccccc2)CC1	0.7	54.9*	55.1	71.1*	-2.5	-13.7	118.0*	60.6*
COC(=O)N/N=C\C=C\c1ccc2c(c1)OCO2	0.2	19.0	18.1	55.2*	-0.5	.	-19.5	-14.3
COc1cc(NC(=O)c2cc(CC(C)C)on2)c(OC)cc1Cl	-0.1	-26.0	-4.1	32.9*	0.6	-5.8	23.1	12.3
O=C(O)c1ccc(NC2CC(=O)N(Cc3ccccc3)C2=O)cc1 (stereo unspecified)	0.2	-6.8	-6.6	-28.9	2.8	0.8	.	.
